Drawing on PubChem BioAssay (Tox21), this text covers Potency and outcome for twelve compounds.

Values joined by “and” are separate entries in the source; they are usually repeats but may differ in a detail not shown here. Identical values can stand only once. Results filed as inconclusive are left out. Where a structure was tested more than once in an assay, its records may differ in their call. Active and inactive are the calls of the source. Unless noted, calls follow the shape of the dose curve; as a rule, active = well fitted curve in the direction sought with a large enough effect in the repeat runs; inconclusive = weak or mixed curves; inactive = no such curve, though single readings can be large; an effect the other way counts as inactive or inconclusive.

The target in assay [1] is Retinoic acid receptor RXR-alpha (Homo sapiens) (UniProt P19793). The assay can be described thus: qHTS assay to identify small molecule agonists of the RXR signaling pathway (AID 1159527; calls by dose curve; also: nearly all actives have a fitted effect of over 35% in size). The procedure, abridged: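 GeneBLAzer RXR-alpha-UAS-bla HEK 293T cells in medium with 2% charcoal-stripped FBS, pre-incubated 5 hr at 37 C, then exposed to compounds 16 hr. Beta-lactamase reporter read by FRET substrate, 2 hr room temperature, 460/530 nm emission.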
Chain of Retinoic acid receptor RXR-alpha (Homo sapiens) (P19793 whole entry, looked up): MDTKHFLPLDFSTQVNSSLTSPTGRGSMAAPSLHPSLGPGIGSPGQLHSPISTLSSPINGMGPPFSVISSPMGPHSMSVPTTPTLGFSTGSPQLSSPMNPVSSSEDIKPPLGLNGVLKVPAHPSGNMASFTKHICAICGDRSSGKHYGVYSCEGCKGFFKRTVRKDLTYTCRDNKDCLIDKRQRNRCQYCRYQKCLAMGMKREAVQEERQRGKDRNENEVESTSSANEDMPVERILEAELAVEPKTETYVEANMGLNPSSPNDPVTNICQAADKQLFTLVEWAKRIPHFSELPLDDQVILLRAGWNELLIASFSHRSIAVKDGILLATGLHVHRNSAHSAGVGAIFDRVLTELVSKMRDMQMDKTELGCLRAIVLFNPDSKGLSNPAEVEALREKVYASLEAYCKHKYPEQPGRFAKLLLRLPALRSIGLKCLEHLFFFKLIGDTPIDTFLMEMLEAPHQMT
Background: In qHTS, concentration-response curves come from the screen itself.

The nature of assay [2]: qHTS assay to identify small molecule agonists of the RXR signaling pathway - cell viability counter screen (AID 1159529). Also: series mostly up to about 77 µM; nearly all actives have a fitted effect of over 50% in size. The procedure, abridged:
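RXR-alpha-UAS-bla HEK 293T cells in medium with 2% charcoal-stripped FBS were preincubated 5 hr, then exposed to compounds for 16 hr at 37 C. Viability was read as CellTiter-Glo luminescence after 30 min at room temperature.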

The nature of assay [3]: qHTS assay to identify small molecule antagonists of the retinoid acid receptor (RAR) signaling pathway - cell viability counter screen (AID 1159551). Also: nearly all actives have a fitted effect of over 35% in size. The procedure, abridged: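 C3RL4 RARE-luciferase cells, 1,000/well, incubated overnight, then dosed with compound plus 1 uM retinol (final). After 6 hr at 37 C, viability read by CellTiter-Glo ATP luminescence following 30 min at room temperature.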

Assay [4] in a line: qHTS assay to identify small molecule antagonists of the estrogen related receptor (ERR) signaling pathway from Tox21 library - cell viability counter screen (AID 1224834). Also: nearly all actives have a fitted effect of over 30% in size. Also: potency is read from the fitted curve at half-maximal effect. The method in brief:
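ERR reporter cells, 2,000 per well, rested 6 h, then exposed to compound in DMSO for 17.5 hours at 37 C. Viability read as fluorescence after 30 min with CellTiter-Fluor.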

The target of assay [5] is Luciferin 4-monooxygenase (Photinus pyralis) (UniProt P08659). Nature of the assay: qHTS assay to identify small molecule inhibitors of firefly luciferase (AID 1224835). Also: nearly all actives have a fitted effect of over 25% in size. Also: potency is read from the fitted curve at half-maximal effect. The procedure, abridged:
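Biochemical qHTS: compounds run as interplate titrations against purified firefly enzyme, with D-luciferin and ATP each at its KM concentration. Light output recorded by CCD imaging.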

Assay [6] is described as follows: qHTS assay to identify small molecule agonists of the constitutive androstane receptor (CAR) signaling pathway - cell viability counter screen (AID 1224836). Also: series mostly up to about 92 µM; nearly all actives have a fitted effect of over 45% in size. The method in brief: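 HepG2 cells stably carrying hCAR and a CYP2B6-2.2kb reporter were plated 4 h, then given compounds at 15 concentrations plus PK11195 (final 0.75 uM). After 23 h at 37 C, viability was read by CellTiter-Fluor fluorescence.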

Assay [7] is described as follows: qHTS assay to identify small molecule antagonists of the constitutive androstane receptor (CAR) signaling pathway - cell viability counter screen (AID 1224837). Also: series mostly up to about 92 µM; nearly all actives have a fitted effect of over 45% in size. The procedure, abridged:
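HepG2 cells stably carrying hCAR and CYP2B6-2.2kb reporter, stimulated with 50 nM CITCO and compounds at 15 concentrations for 23 h at 37 C. Viability measured by CellTiter-Fluor fluorescence.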

The target of assay [8] is Nuclear receptor subfamily 1 group I member 3 (Homo sapiens) (UniProt Q14994). The assay can be described thus: qHTS assay to identify small molecule antagonists of the constitutive androstane receptor (CAR) signaling pathway (AID 1224838). Also: nearly all actives have a fitted effect of over 40% in size. Also: potency is read from the fitted curve at half-maximal effect. The procedure, abridged:
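HepG2 cells stably carrying hCAR and a CYP2B6-2.2kb luciferase reporter, seeded 4 hrs before compound (15 concentrations). Stimulated with 50 nM CITCO for 24 hr at 37 C. ONE-Glo luminescence read after 30 min at room temperature.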

Assay [9] shares this target. The assay can be described thus: qHTS assay to identify small molecule agonists of the constitutive androstane receptor (CAR) signaling pathway (AID 1224839). Also: nearly all actives have a fitted effect of over 15% in size. Also: potency is read from the fitted curve at half-maximal effect. The procedure, abridged: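 HepG2 cells stably expressing hCAR and a CYP2B6-2.2kb luciferase reporter were treated with compounds at 15 concentrations plus 0.75 uM PK11195 (final) for 24 h at 37 C; luminescence was read after ONE-Glo addition.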

Assay [10] is described as follows: qHTS assay to identify small molecule antagonists of the estrogen related receptor signaling pathway with the pleiotropic PPARgamma coactivator (PGC) from Tox21 10K library - cell viability counter screen (AID 1224840; active = well fitted cell-killing curve with a large enough effect in the repeat runs, not every such curve was filed as active; also: nearly all actives have a fitted effect of over 40% in size). The procedure, abridged: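 PGC/ERR cells (2,000/well) plated 6 h, then compound-treated for 17.5 h at 37 C. Viability measured by CellTiter-Fluor fluorescence after 30 min at 37 C, multiplexed with the pathway assay.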

Assay [11] in a line: qHTS assay to identify small molecule antagonists of the retinoic acid receptor (RAR) signaling pathway (AID 1159552; also: nearly all actives have a fitted effect of over 50% in size). The procedure, abridged:
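RARE-luc C3RL4 cells; cpds + 1 uM (final) retinol, 6 hr, 37 C/5% CO2; luciferase reagent, 30 min RT, luminescence readout. Inhibitors of retinol-driven signal scored.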

The nature of assay [12]: qHTS assay to identify small molecule agonists of the retinoic acid receptor (RAR) signaling pathway (AID 1159553). Also: potency is read from the fitted curve at half-maximal effect. The procedure, abridged:
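C3RL4 RARE-luciferase cells were seeded at 1,000/well and grown overnight at 37 C, then exposed to compounds for 6 hr at 37 C, 5% CO2. Luciferase reagent was added and luminescence was read after 30 min at room temperature.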

Assay [13] deals with Thyrotropin receptor (Homo sapiens) (UniProt P16473). Nature of the assay: qHTS assay to identify small molecule agonists of the thyroid stimulating hormone receptor (TSHR) signaling pathway (AID 1224843; calls by dose curve; also: nearly all actives have a fitted effect of over 45% in size). The method in brief:
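TSHR-HEK293 cells in agonist mode, 30 min room-temperature step, then cAMP measured by competitive HTRF (cAMP-d2 with anti-cAMP cryptate) after 1 h at room temperature. Tested at 15 concentrations in triplicate.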

Assay [14] is described as follows: qHTS assay to identify small molecule agonists of the estrogen related receptor signaling pathway with the pleiotropic PPARgamma coactivator (PGC) from Tox21 10K library (AID 1224842). Also: nearly all actives have a fitted effect of over 15% in size. The method in brief: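 PGC/ERR reporter cell line, 2,000 cells per well, incubated 6 h at 37 C before 23 nL compound in DMSO was added. After 18 h at 37 C, One-Glo luminescence read following 30 min at room temperature.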

Chain of Thyrotropin receptor (Homo sapiens) (P16473 whole entry, looked up): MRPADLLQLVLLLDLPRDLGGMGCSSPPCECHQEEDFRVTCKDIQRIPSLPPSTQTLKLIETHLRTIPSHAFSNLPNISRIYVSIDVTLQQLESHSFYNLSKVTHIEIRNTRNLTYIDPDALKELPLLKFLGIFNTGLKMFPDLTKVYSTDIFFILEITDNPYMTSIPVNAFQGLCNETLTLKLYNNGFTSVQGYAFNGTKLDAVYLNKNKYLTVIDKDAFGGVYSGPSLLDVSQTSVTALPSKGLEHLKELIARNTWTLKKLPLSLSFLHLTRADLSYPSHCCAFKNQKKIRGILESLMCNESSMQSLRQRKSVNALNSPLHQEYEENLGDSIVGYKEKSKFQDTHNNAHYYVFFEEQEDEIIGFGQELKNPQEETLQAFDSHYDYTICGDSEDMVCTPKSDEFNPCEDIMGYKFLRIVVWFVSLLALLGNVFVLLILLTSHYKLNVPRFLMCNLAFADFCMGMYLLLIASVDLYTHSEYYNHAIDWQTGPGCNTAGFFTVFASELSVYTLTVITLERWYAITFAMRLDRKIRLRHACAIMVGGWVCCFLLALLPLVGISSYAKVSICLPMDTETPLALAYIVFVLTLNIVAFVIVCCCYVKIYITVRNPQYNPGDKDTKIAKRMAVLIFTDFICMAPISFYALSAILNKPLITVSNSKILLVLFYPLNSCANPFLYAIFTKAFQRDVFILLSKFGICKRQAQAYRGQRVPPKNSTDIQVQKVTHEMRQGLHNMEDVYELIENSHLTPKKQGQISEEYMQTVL
Chain of Nuclear receptor subfamily 1 group I member 3 (Homo sapiens) (Q14994 whole entry, looked up): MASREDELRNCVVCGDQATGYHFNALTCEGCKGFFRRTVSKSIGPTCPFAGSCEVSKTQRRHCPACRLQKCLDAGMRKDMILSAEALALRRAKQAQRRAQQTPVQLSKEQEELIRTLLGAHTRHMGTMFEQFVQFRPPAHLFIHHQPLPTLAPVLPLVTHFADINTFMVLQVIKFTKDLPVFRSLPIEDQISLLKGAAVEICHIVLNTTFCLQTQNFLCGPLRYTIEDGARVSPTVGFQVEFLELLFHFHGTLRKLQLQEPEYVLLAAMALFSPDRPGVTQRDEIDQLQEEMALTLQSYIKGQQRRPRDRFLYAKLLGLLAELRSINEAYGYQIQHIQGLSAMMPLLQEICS
Chain of Luciferin 4-monooxygenase (Photinus pyralis) (P08659 whole entry, looked up): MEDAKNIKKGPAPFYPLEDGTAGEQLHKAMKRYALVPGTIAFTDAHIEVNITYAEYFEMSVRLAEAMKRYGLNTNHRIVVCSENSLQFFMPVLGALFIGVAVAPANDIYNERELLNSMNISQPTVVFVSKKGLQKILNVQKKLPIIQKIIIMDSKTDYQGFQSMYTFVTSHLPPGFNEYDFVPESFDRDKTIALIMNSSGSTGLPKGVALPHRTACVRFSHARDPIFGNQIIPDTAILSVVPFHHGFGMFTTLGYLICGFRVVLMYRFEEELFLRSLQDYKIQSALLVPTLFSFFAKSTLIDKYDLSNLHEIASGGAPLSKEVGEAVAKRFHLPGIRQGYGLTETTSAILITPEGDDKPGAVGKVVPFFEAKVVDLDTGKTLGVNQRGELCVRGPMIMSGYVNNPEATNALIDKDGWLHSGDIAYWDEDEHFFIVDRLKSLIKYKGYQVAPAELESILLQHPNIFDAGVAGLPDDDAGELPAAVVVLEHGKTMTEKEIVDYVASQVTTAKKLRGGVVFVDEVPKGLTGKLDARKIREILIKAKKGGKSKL

Consider `CC(=O)/C=C/c1ccccc1`, for which the Potency entry in assay [1], in assay [4], in assay [5], in assay [6], in assay [7] and in [8] was “inactive” in each case. For the same compound, the Potency result in assay [9] and in assay [10] was “inactive” each time. Also, the compound was classed as inactive in assay [2] and in [3].

As to `Nc1ccc(N)cc1`, the Potency entry in [1], in [11], in assay [8] and in assay [10] was “inactive” throughout. In addition, the compound was called inactive in [2] and in assay [3]. For the same compound, the Potency in assay [12] was 34.4 µM (active) and 23.7 µM (active); in [4], 30.8 µM (active) and 30.6 µM (active) and inactive; in assay [5] it was 40.1 µM (active) and 35.6 µM (active); in assay [9], 21.8 µM (active) and 21.7 µM (active) and inactive.

Turning to `O=C(O)COc1ccccc1`, the Potency entry in assay [1], in assay [4], in assay [5], in [6], in assay [7] and in assay [8] was “inactive” in each case. For the same compound, the Potency entry in [9], in assay [10] and in assay [13] was “inactive” in each case. The compound was classed as inactive in [2] and in assay [3].

`Sc1ccccc1`: the call in assay [2] and in assay [3] was inactive. The Potency result in assay [4], in [5], in assay [6], in [7], in assay [9] and in assay [10] was “inactive” in each case. For the same compound, the Potency in assay [8] was 62 µM (active) and inactive.

`CC(=O)C1CCOC1=O` (stereo not drawn): the Potency entry in [1], in assay [11], in [12], in [4], in assay [5] and in assay [6] was “inactive” in each case. The Potency entry in [7], in [10] and in [13] was “inactive” each time. The result in assay [2] and in assay [3] was inactive.

Regarding `C=CC(=O)OCCCCCC(C)C`, the Potency result in assay [1], in assay [11], in assay [12], in [4], in assay [5] and in [6] was “inactive” throughout. In addition, the Potency result in assay [7], in assay [10] and in [13] was “inactive” each time. Also, the outcome in assay [2] and in assay [3] was inactive.

As to `O=[N+]([O-])c1ccc(Cl)cc1`, the Potency result in assay [1], in assay [4], in assay [5], in [6], in assay [7] and in assay [10] was “inactive” each time. In assay [13], the Potency result is “inactive”. For the same compound, the compound was classed as inactive in assay [2] and in assay [3].

Consider `O=C(O)C1C(C(=O)O)C2(Cl)C(Cl)=C(Cl)C1(Cl)C2(Cl)Cl` (stereo not drawn), for which the Potency entry in assay [1], in assay [4], in assay [5], in [6], in assay [7] and in assay [8] was “inactive” in each case. For the same compound, the Potency result in assay [9] and in assay [10] was “inactive” each time. Besides, the compound was classed as inactive in assay [2] and in [3].

On to `C[C@]12CC[C@H](O)CC1=CC[C@@H]1[C@@H]2CC[C@]2(C)C(=O)CC[C@@H]12`, for which the result in [2] and in assay [3] was inactive. For the same compound, the Potency result in assay [11], in assay [12], in [4], in [5], in [6] and in [7] was “inactive” throughout. The Potency result in assay [8], in assay [9] and in [10] was “inactive” in each case.

For `O=S(=O)(O)OOS(=O)(=O)O`, the Potency result in assay [1], in assay [4], in [5], in assay [6], in assay [7] and in assay [10] was “inactive” each time. Further, the result in assay [2] and in [3] was inactive.

Consider `Nc1cccc(Cl)c1`, for which the Potency entry in assay [1], in assay [4], in assay [5], in assay [6], in assay [7] and in assay [8] was “inactive” throughout. The Potency entry in assay [9], in assay [10], in [14] and in assay [13] was “inactive” throughout. In addition, the compound was called inactive in [2] and in assay [3].

Regarding `Nc1ccc([As](=O)(O)O)cc1`, the Potency entry in assay [1], in assay [4], in assay [5], in [6], in assay [7] and in [8] was “inactive” in each case. Further, the Potency result in [9], in assay [10] and in [13] was “inactive” in each case. Besides, the compound was classed as inactive in assay [2] and in assay [3].
